# M1 antag = blocks human M1 muscarinic receptor | 360,000 compounds, 1.3% hits | P11229 | inhibition, % at 3 µM | CHO-K1 hM1, Fluo-8 calcium fluorescence, ACh EC80 antagonist | AID 588852;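 active = percent inhibition above its own plate's cutoff, namely the mean of that plate's compound wells plus 3 SD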;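 note: peak over basal fluorescence ratio during 140 s after agonist addition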
# Target sequence (P11229 whole entry, looked up): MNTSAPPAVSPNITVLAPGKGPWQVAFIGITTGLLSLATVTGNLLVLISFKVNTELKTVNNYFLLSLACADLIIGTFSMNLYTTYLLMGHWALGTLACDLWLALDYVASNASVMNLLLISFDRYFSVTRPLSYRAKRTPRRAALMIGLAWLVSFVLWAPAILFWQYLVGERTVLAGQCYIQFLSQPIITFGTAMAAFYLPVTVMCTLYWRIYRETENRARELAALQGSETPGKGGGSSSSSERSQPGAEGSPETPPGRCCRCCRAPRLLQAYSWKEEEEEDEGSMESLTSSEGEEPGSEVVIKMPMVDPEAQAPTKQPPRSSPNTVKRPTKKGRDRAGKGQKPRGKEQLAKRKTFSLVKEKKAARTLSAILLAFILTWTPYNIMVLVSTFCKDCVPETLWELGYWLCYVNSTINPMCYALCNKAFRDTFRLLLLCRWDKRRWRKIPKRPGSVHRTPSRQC
# M1 PAM = potentiates human M1 receptor response to acetylcholine; CHO-K1 hM1, Fluo-8 calcium fluorescence, ACh EC20; 0% = ACh EC20, 100% = maximal ACh; 360,000 compounds, 0.088% hits; activation, % at 3 µM; P11229; in the data active = activation above about 19%, passing the limit was not always enough
# CHO-K1 Ca antag = nonselective inhibitor or artifact in parental CHO-K1 cells | inhibition, % at 3 µM | AID 602250 | ATP-induced calcium, Fluo-8 fluorescence | 360,000 compounds, 0.6% hits;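 active = inhibition above a per-plate cutoff, the plate's mean sample inhibition plus 3 SD, cut at about 24% in these data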
# CHO-K1 Ca ag = M1 agonist counterscreen hit in parental CHO-K1 cells. AID 602248. Fluo-8 calcium fluorescence; scaled to maximal ATP response, vehicle zero. 360,000 compounds, 0.48% hits. activation, % at 3 µM; in the data active = activation above about 15%;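 note: untransfected CHO-K1 host cells lacking M1 receptor as counterscreen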
# M1 ag = agonists of human M1 muscarinic receptor; AID 588814; activation, % at 3 µM; CHO-K1 hM1, Fluo-8 calcium fluorescence, agonist mode; 0% DMSO, 100% acetylcholine EC100; 360,000 compounds, 0.33% hits;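 active = activation above the run's mean compound activation plus 3 SD, cut at about 16% in these data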;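 note: peak over basal fluorescence ratio within a 140 s kinetic read after compound addition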
# CHO-K1 Ca PAM = counter-screen for M1 PAMs: effect in parental CHO-K1 cells. ATP EC20, Fluo-8 calcium fluorescence; 0% at ATP EC20, 100% at ATP max. activation, % at 3 µM. 360,000 compounds, 0.02% hits;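 active = activation above the run cutoff, the mean activation of all test compounds plus 3 SD, cut at about 40% in these data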;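 note: peak over basal fluorescence ratio in a 140 s read after ATP addition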
# Hits are given with their value; i = inactive. This is a sample that favours compounds with a hit; in the whole collection about 2.3% have one here.
SMILES,M1 antag,M1 PAM,CHO-K1 Ca antag,CHO-K1 Ca ag,M1 ag,CHO-K1 Ca PAM
c1ccc(-c2csc3ncnc(NCc4ccccn4)c23)cc1,43,i,i,i,i,i
COc1ccc(OC)c(C(=O)c2coc3ccc(O)c(CN(C)C)c23)c1,i,i,i,i,i,i
CCCCCC[N+](C)(C)CCSSCC[N+](C)(C)CCCCCC,i,i,i,i,i,i
COc1cccc(-c2cc3nc(C)c(C)c(N4CCN(C(=O)c5ccoc5)CC4)n3n2)c1,i,i,i,i,i,i
Cc1cccc(N2CCN(C(=O)C3CCN(S(=O)(=O)c4cccc5cccnc45)CC3)CC2C)c1 (stereo not drawn),i,i,i,i,i,i
CCOCCn1ccc2c(OCC(=O)Nc3ccccc3OC)cccc2c1=O,30.2,i,i,i,i,i
N=c1c2c(n(Cc3ccc(Br)cc3)c3c1CCC3)CCCC2,25.6,i,i,i,i,i
NC(=O)c1ccsc1NC(=O)COC(=O)CSc1ccc(Cl)cc1,i,i,24,i,i,i
CCN(CC)c1ccc(/C=C2/C(=O)c3ccc(C(=O)O)cc3C2=O)cc1,76.2,i,56.4,62.2,186.4,i
O=C1Nc2c(ccc(Cl)c2Cl)C(=O)C1(F)c1ccccc1 (stereo not drawn),i,i,i,i,i,i
COc1ccc(CCN2CC(C(=O)N3CCCCCC3)CCC2=O)cc1 (stereo not drawn),i,i,i,i,i,i
NC(=O)COC(=O)c1cc(-c2cccs2)nn1-c1ccccc1,i,i,i,i,i,i
Nc1nc2ccccc2nc1N1CCCC1,i,i,i,i,i,i
O=CN1Cc2[nH]c3ccccc3c2N(c2ccc(Cl)cc2)C1=O,i,i,27.4,i,i,i
CN(C1CCCCC1)S(=O)(=O)c1ccc(S(=O)(=O)N2CCCC2)cc1,32,i,i,i,i,i
O=C(CCc1nc2ccccc2s1)Nc1cccnc1,i,i,i,i,i,i
CC1OC(CC(=O)O)CC2=C1C(=O)c1c(O)cccc1C2=O (stereo not drawn),46.1,i,i,i,i,i
CC(/C=N/n1c(-c2n[nH]c3c2CCC3)n[nH]c1=S)=C\c1ccco1,67,i,i,i,i,i
CC(Oc1ccc2c(c1)oc(=O)c1ccccc12)C(=O)NCCN1CCOCC1 (stereo not drawn),i,i,i,i,i,i
O=C(c1ccc(Br)c(S(=O)(=O)N2CCOCC2)c1)N1CCN(C/C=C/c2ccccc2)CC1,69.9,i,i,i,i,i
CCOC(=O)C1=CCN(S(=O)(=O)c2ccc(Cl)cc2)C1c1ccc(C)cc1 (stereo not drawn),i,i,24,i,i,i
COc1ccc(C(NC(=O)C2CCN(CCOc3ccc(Cl)cc3)CC2)c2cccs2)cc1 (stereo not drawn),i,i,i,i,i,i
CC(NC(=O)c1ccccc1NC(=O)CN1CCc2ccccc2C1)c1ccccc1 (stereo not drawn),i,i,i,i,i,40
CN1CCC=C(C(=O)N2c3ccccc3Sc3ccc(Cl)cc32)C1,101,i,i,i,i,i
CC(CN1CCCCC1)OC(=O)C(C)(c1ccccc1)c1ccccc1 (stereo not drawn),89,i,i,i,i,i
Cc1c(C(=O)NC(=S)Nc2ccc(NC(=O)c3cccs3)cc2)cccc1[N+](=O)[O-],33.2,i,i,i,i,i
CCOC(=O)C1=C(COC(=O)COc2ccc(C(C)=O)cc2)NC(=O)NC1C (stereo not drawn),i,i,i,i,i,i
CN(c1ccc(C(=O)NCCSCc2ccccc2)cc1)S(=O)(=O)c1ccccc1,i,i,24,i,i,i
CN(C)S(=O)(=O)c1cccc(NC(=O)CNc2cccc(S(=O)(=O)N3CCCCC3)c2)c1,i,i,i,i,i,i

# Source: PubChem (The Scripps Research Institute Molecular Screening Center)
